Results as given in PubChem BioAssay (NCI).
Where “and” joins values, the source holds several entries; their conditions need not be identical. Equal values may be shown once. Compounds without any hit were thinned out: in the full panel of roughly 79,000, 15% have a hit. A structure can be active in one record and inactive in another. Calls of active or inactive are those of the source. Rule as the data show it: active = growth inhibition above about 70%; inactive = the rest. *1 amine or outer side, *2 acyl side, *3 side chain or, on linkers, in order; H or OH if unused. Where a SMILES comes first, the peptide text is derived from it. Bridges are numbered along the chain shown (N, C = ends). Roman numbers before positions name the chains, in order. [ ]: non-standard residue; d: D form. Actinocin(9to1) = Cc1c2oc3c(C)ccc(C(=O)[*:1])c3nc-2c(C(=O)[*:2])c(N)c1=O; NMeY = CN[CH](Cc1ccc(O)cc1)C(=O)O; Sar = CNCC(=O)O

experiment: NCI Yeast Anticancer Drug Screen. Data for the rad50 strain (AID 155);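 also: 0% = growth of vehicle-only cultures of the same strain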; conditions: S. cerevisiae rad50 strain growth inhibition; at 50.0 µM; stronger effect = higher value
How it was run: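 Relative growth inhibition (compound vs vehicle) was measured in yeast with a defined repair-gene alteration.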

Row | Structure (SMILES) | growth inhibition
1 | O=C(O)C1(O)C[C@@H](O)C(O)[C@H](O)C1 (some centres undefined) | 4.9% (inactive) and -19.3% (inactive)
2 | C1CCC(N2CN(C3CCCCC3)C2)CC1 | 7.7% (inactive) and 0.05% (inactive)
3 | O=P(O)(O)Oc1ccccc1 | -10.4% (inactive) and -8.3% (inactive)
4 | CCOc1ccc(C=O)cc1OC | -29.6% (inactive) and -0.5% (inactive)
5 | OC1C2COC(O2)C(O)C1O (centres undefined) | -0.4% (inactive) and -29.9% (inactive)
6 | Cn1c(=O)c2[nH]cnc2n(C)c1=O | 4.5% (inactive) and 10.1% (inactive)
7 | CC1C(=O)c2cc3c(cc2CCN(C)Cc2c1ccc1c2OCO1)OCO3 (centres undefined) | 13.9% (inactive) and 3.4% (inactive)
8 | O=CC(O)C(O)C(OC1OC(CO)C(O)C(O)C1O)C(O)CO (centres undefined) (tested in a mixture with another compound) | 89.5% (active) and 38% (inactive)
9 | CC(C)(O)C(I)C[n+]1ccccc1 (centres undefined) | 38.5% (inactive) and -7.55% (inactive)
10 | CC1(C)OC2OC(C(COS(C)(=O)=O)OS(C)(=O)=O)C(OS(C)(=O)=O)C2O1 (centres undefined) | 15.7% (inactive) and -9.65% (inactive)
11 | Cc1ccc(S(=O)(=O)N(C)c2ccccc2)cc1 | -18.6% (inactive) and -3.7% (inactive)
12 | CC1CC(C)(C)C2=NCCN21 (centres undefined) | 2.25% (inactive) and -8.15% (inactive)
13 | O=C1C2C3C=CC(C3)C2C(=O)N1O (centres undefined) | 18.1% (inactive) and 24.3% (inactive)
14 | C=C1C(=O)OC2/C=C(/C)C3CC(O)C(C)(CC(OC(=O)/C(C)=C/C)C12)O3 (centres undefined) | -9.75% (inactive) and -7.75% (inactive)
15 | O=C(O)C(Cc1ccc(O)cc1)NS(=O)(=O)Cc1ccccc1 (centres undefined) | -12.8% (inactive) and 7.15% (inactive)
16 | N#Cc1c(-c2ccccc2)cc(-c2ccccc2)n(C2OC(CO)C(O)C(O)C2O)c1=O (centres undefined) | -14.6% (inactive) and -8.2% (inactive)
17 | O=C1NC(=O)C(CO)(c2ccccc2)N1 (centres undefined) | 14.2% (inactive) and 7.65% (inactive)
18 | CSCCC(NC(=O)CN)C(=O)O (centres undefined) | 8.7% (inactive) and -6.35% (inactive)
19 | CCCCc1ccc(OC2OC(COC(C)=O)C(OC(C)=O)C(OC(C)=O)C2OC(C)=O)cc1 (centres undefined) | -29.1% (inactive) and -28.1% (inactive)
20 | CC(C)(C)CC(C)(C)c1ccc(O)c(SSc2cc(C(C)(C)CC(C)(C)C)ccc2O)c1 | 4.95% (inactive) and 11.8% (inactive)

Row | Structure (SMILES) | growth inhibition
21 | CCCc1ccc(OC2OC(COC(C)=O)C(OC(C)=O)C(OC(C)=O)C2OC(C)=O)cc1 (centres undefined) | -7% (inactive) and -12.6% (inactive)
22 | COc1ccc(COC(=O)NCC(=O)NC(C)C(=O)NC(Cc2ccccc2)C(=O)OCc2ccccc2)cc1 (centres undefined) | -6.5% (inactive) and 3.15% (inactive)
23 | COC1OC2COC(c3ccccc3)OC2C(OC(C)=O)C1OC(C)=O (centres undefined) | 15.4% (inactive) and 5.85% (inactive)
24 | Cc1cc(Cc2cc(C)c(O)c(C(=O)O)c2)cc(C(=O)O)c1O | 0.25% (inactive) and -7.15% (inactive)
25 | O=C1CCSSCCC(=O)NCCN1 | 7.95% (inactive) and -6.4% (inactive)
26 | COC1C(C)OCOC2COCOC21 (centres undefined) | 17.4% (inactive) and -6.3% (inactive)
27 | C[N+](C)(C)CCOC(=O)c1ccccc1CBr | -10.6% (inactive) and 52.1% (inactive)
28 | C[N+](C)(C)CCOP(=O)(O)OP(=O)([O-])OCC1CCC(n2ccc(N)nc2=O)O1 (centres undefined) | 7.7% (inactive) and 4.45% (inactive)
29 | C/C(=N\O)c1ccccc1 | -11.2% (inactive) and 18.9% (inactive)
30 | O=C(CC(=O)c1cccnc1)NC(=O)c1ccccc1 | -1.05% (inactive) and -34.5% (inactive)
31 | Cc1ccc(S(=O)(=O)NN)cc1 | -8.7% (inactive) and 9.3% (inactive)
32 | O=c1oc2c(O)c(O)cc3c(=O)oc4c(O)c(O)cc1c4c23 | 25.8% (inactive) and 6.65% (inactive)
33 | C/C(=N\NS(C)(=O)=O)C(C)(C)C | -5.05% (inactive) and 16.1% (inactive)
34 | CCOC(=O)C(OC1OC(C(=O)OC)C(OC(C)=O)C(OC(C)=O)C1OC(C)=O)c1ccccc1 (centres undefined) | -10.2% (inactive) and -20.9% (inactive)
35 | O=C(OC(=C(c1ccccc1)c1ccccc1)c1ccccc1)c1ccccc1 | 12.8% (inactive) and -6.95% (inactive)
36 | Cc1ccc(N(O)C(C)(C)C)cc1 | -16.4% (inactive) and -2.35% (inactive)
37 | Cc1c2oc3c(C)ccc(C(=O)NC4C(=O)NC(C(C)C)C(=O)N5CCCC5C(=O)N(C)CC(=O)N(C)C(Cc5ccc(O)cc5)C(=O)OC4C)c3nc-2c(C(=O)NC2C(=O)NC(C(C)C)C(=O)N3CCCC3C(=O)N(C)CC(=O)N(C)C(Cc3ccc(O)cc3)C(=O)OC2C)c(N)c1=O (centres undefined) (I: TVP[Sar][NMeY] / II: TVP[Sar][NMeY]; ester I:1-I:C, II:1-II:C; linker I:N-II:N via Actinocin(9to1); configuration not given here) | -11.3% (inactive) and -12.8% (inactive)
38 | CC(O)C(O)C(O)C(O)CO (centres undefined) | 17.1% (inactive) and -19.8% (inactive)
39 | Cc1ccc2ccccc2[n+]1C | 31.9% (inactive) and -24.6% (inactive)
